Measured values taken from PubChem BioAssay (Tox21).
Records with an inconclusive call do not appear. Entries that show only a call come without a potency. Calls of active or inactive are those of the source. Calls come from the whole dose curve.

Assay: p53 small molecule agonists, cell-based qHTS assay: qHTS cell viability counter screen (AID 1963581); note: nearly all actives have a fitted effect of over 45% in size
Details: p53RE-bla HCT-116 viability, ATP luminescence, 16 h; series mostly up to 66 µM
Text: National Center for Advancing Translational Sciences [NCATS]
Division of Preclinical Innovation [DPI]
U.S. Environmental Protection Agency [EPA]
National Institutes of Environmental Health Sciences [NIEHS]
National Toxicology Program [NTP]
U.S. Food and Drug Administration [FDA]
p53, a tumor suppressor protein, is activated following cellular insult, including DNA damage and other cellular stresses. The activation of p53 regulates cell fate by inducing DNA repair, cell cycle arrest, apoptosis, or cellular senescence. The activation of p53, therefore, is a good indicator of DNA damage and other cellular stresses. The CellSensor p53RE-bla HCT-116 cell line (Invitrogen) contains a stably integrated beta-lactamase reporter gene under control of the p53 response elements. The activation of the reporter gene under culture conditions can be detected by fluorescence intensity. This cell line was used to screen the Tox21 compound library in a 1536-well plate format and to identify agonists that activate the p53 signaling pathway. The cytotoxicity of the Tox21 compound library against the p53 RE-bla HCT-116 cell line was tested in parallel by measuring the intra cellular ATP content in the same wells.
Tox21 Assay Protocol Summary:
The p53RE-bla cells were dispensed at 4,000 cells/5 ul/well in 1536-well black wall/clear bottom plates using a Multidrop dispenser. After the assay plates were incubated at a 37 C/5% CO2 incubator for 5 hours, 23 nL of compounds dissolved in DMSO, positive controls or DMSO only was transferred to the assay plate by a pin tool. The plates were incubated at 37 C for 16 hours. After 1 uL of LiveBLAzerTM B/G FRET substrate was added using a Flying Reagent Dispenser, the plates were incubated at room temperature for 2 hours, and fluorescence intensity was measured by an Envision plate reader. For cell viability readout that measures cytotoxicity, 4 ul/well of CellTiter-Glo reagent was added into the assay plates using a Flying Reagent Dispenser. After 30 min incubation at room temperature, the luminescence intensity in the plates was measured using a ViewLux plate reader.
With `CCCC[N+]1(C)CCCCC1` the Potency was “inactive”. In the case of `C=C1CC[C@@]2(O)[C@H]3Cc4ccc(O)c5c4[C@@]2(CCN3CC2CC2)[C@H]1O5`, the Potency is reported as “inactive”. For `CC(O)CN1CCN(CC(=O)[O-])CCN(CC(=O)[O-])CCN(CC(=O)[O-])CC1.[Gd+3]` (stereo not given), the Potency was “inactive”. For `CC(C)(C1CCC(O)CC1)C1CCC(O)CC1` (stereo not given), the Potency was “inactive”. With `N#CCCCl` the Potency was “inactive”. With `O=[N+]([O-])c1ccc(Oc2ccc(Cl)cc2Cl)cc1` the Potency was “inactive”. For `CC1CN1` (stereo not given), the Potency was “inactive”. In the case of `NC(=O)CF`, the Potency is reported as “inactive”. With `CCCCOC(=O)c1ccccc1C(=O)OCc1ccccc1` the Potency was “inactive”. In the case of `[O-][Cl+]O`, the Potency is reported as “inactive”. In the case of `Cc1ccc2cc(C)ccc2c1`, the Potency is reported as “inactive”. With `CCOP(=O)(OCC)SCCSCC` the Potency was “inactive”. For `Oc1ccc(Cl)cc1Cl`, the Potency was “inactive”. For `[N-]=[N+]=[N-]`, the Potency was “inactive”. For `CC(C)(c1ccc(OCC2CO2)cc1)c1ccc(OCC2CO2)cc1` (stereo not given), the Potency was “inactive”. For `CCN(Cc1ccc(Cl)nc1)/C(=C/[N+](=O)[O-])NC`, the Potency was “inactive”. With `C[Si](Cn1cncn1)(c1ccc(F)cc1)c1ccc(F)cc1` the Potency was “inactive”. With `CNC(=O)NC(O)C(Cl)(Cl)Cl` (stereo not given) the Potency was “inactive”. In the case of `Nc1ccccc1C(=O)OCCc1ccccc1`, the Potency is reported as “inactive”. For `CCCCCCCCCCBr`, the Potency was “inactive”. For `C/C=C/CC#N`, the Potency was “inactive”. With `CC(C(=O)c1ccccc1)N(C)C` (stereo not given) the Potency was “inactive”. In the case of `CSc1nnc(C(C)(C)C)c(=O)n1N`, the Potency is reported as “inactive”. For `Clc1ccc(C(Cl)(Cl)Cl)cn1`, the Potency was “inactive”. With `COc1ccc(C(O)(c2cncnc2)C2CC2)cc1` (stereo not given) the Potency was “inactive”. In the case of `COC(=O)C(Cl)C(=O)OC`, the Potency is reported as “inactive”. With `CCCCCCCCCCCCCCCC[N+](C)(C)C` the Potency was “inactive”. With `Cc1ccc(Cl)c(O)c1` the Potency was “inactive”. In the case of `COC(=O)NS(=O)(=O)c1ccc(N)cc1`, the Potency is reported as “inactive”. In the case of `[Cl-].[Cl-].[Cl-].[Fe+3]`, the Potency is reported as “inactive”. For `CC(C)=CC1C(C(=O)OCc2cccc(Oc3ccccc3)c2)C1(C)C` (stereo not given), the Potency was “inactive”. With `ClC(Cl)=C(Cl)C(Cl)=C(Cl)Cl` the Potency was “inactive”. For `C#CC(C)(C)NC(=O)c1cc(Cl)cc(Cl)c1`, the Potency was “inactive”. For `c1nc[nH]n1`, the Potency was “inactive”. With `CC1(C)C(C=C(Cl)Cl)C1C(=O)OC(C#N)c1ccc(F)c(Oc2ccccc2)c1` (stereo not given) the Potency was “inactive”. In the case of `CN(C)NC(=O)CCC(=O)O`, the Potency is reported as “inactive”. For `Clc1ccc(C(Cl)(Cl)Cl)c(Cl)c1`, the Potency was “inactive”. With `CN1C(=O)CN=C(c2ccccc2)c2cc(Cl)ccc21` the Potency was “inactive”. In the case of `CCCCc1c(C)nc(NCC)[nH]c1=O`, the Potency is reported as “inactive”. With `COC[C@@H](NC(C)=O)C(=O)NCc1ccccc1` the Potency was “inactive”.
